Compound activity (PubChem BioAssay)
This is a sample that favours compounds with a hit; in the whole collection about 2.1% have one here.
aSyn yeast inh – qHTS of alpha-syn Inhibitors; 0.14% of 370,000 active; Yeast expressing alpha-synuclein, growth rescue, BacTiter-Glo, 24 h; Potency, µM (titrated, usually from 46.1 µM), actives largely listed as activators; further: nearly all actives have a fitted effect of over 65% in size
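Rescue of yeast growth: cells expressing toxic alpha-synuclein, induced in galactose at OD600 0.02, incubated with compound 24 h at 30 C. ATP luminescence quantified growth; inhibitors of toxicity appear as activators.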
TDP43 rescue – qHTS of TDP-43 Inhibitors; TDP-43 expressing yeast growth rescue, BacTiter-Glo, 24 h; 1.8% of 410,000 active; Potency, µM (top dose mostly 46.1 µM), usual class: activators; further: nearly all actives have a fitted effect of over 50% in size
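Luminescence from BacTiter-Glo reports growth of TDP-43-expressing yeast after 24 hr at 30 deg C with compound. Cells were raffinose-pregrown to mid-log, then seeded in galactose medium at OD600=0.02.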
Abeta rescue – qHTS for compounds that reverse cellular toxicity of Amyloid beta (A-beta) peptide in yeast: Primary Screen | Potency, µM (top dose mostly 46.1 µM), hits mostly activators | yeast expressing A-beta42, growth rescue, OD600, 48 h; response scale: 0% DMSO, 100% iron-clioquinol control | 0.063% of 410,000 active; further: nearly all actives have a fitted effect of over 55% in size
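Yeast A-beta toxicity model in growth medium with pinned compounds, 48 h at 30 C; growth read as absorbance at 600 nm. Normalized to FeCl3/clioquinol equimolar mix (positive) and DMSO (negative).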
FUS suppressor – qHTS for Suppressors of FUS Proteinopathy: Primary screen using FUS-linked yeast assay. 0.24% of 390,000 active. S. cerevisiae FUS-expressing, growth rescue, OD600, 24 h. Potency, µM (top dose mostly 76.6 µM), usual class: activators; further: nearly all actives have a fitted effect of over 55% in size
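Compound concentration series was pinned onto galactose-induced FUS-expressing yeast seeded at OD 0.005. Plates sat 24hr at 30C; absorbance at 600 nm gave growth. DMSO served as background control.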
A number is an active result; - = inactive; ? = inconclusive; . = not tested or not shown; [ ] = remark or other dose. The call rests on the fitted dose curve; in most records, active means well fitted curve in the direction sought with a large enough effect; inconclusive means small, poorly fitted or top-dose-only effect, or another doubt; inactive means no such curve, though single readings can be large; an effect the other way counts as inactive or inconclusive.

SMILES | aSyn yeast inh | TDP43 rescue | Abeta rescue | FUS suppressor
Cc1ccc(CC(=O)NCC2CCCCC2)cc1 | - | - | - | -
COc1ccc(OCC(=O)OCc2cc(=O)n3nc(C4CC4)sc3n2)cc1 | . | - | - | -
Cn1c(NCC(O)c2ccccc2)nc2c1c(=O)n(Cc1ccc(Cl)cc1)c(=O)n2C (configuration not stated) | - | - | - | -
NC1=NC(c2cccc(Cl)c2)n2c(nc3ccccc32)N1 (configuration not stated) | . | - | - | -
CC(Nc1oc(-c2ccc(COc3ccccc3)o2)nc1C#N)c1ccccc1 (configuration not stated) | . | - | - | -
COc1ccc(OCC(=O)O/N=C(\N)c2ccc(OC)c(OC)c2)cc1 | - | - | - | -
O=C(NCc1ccccc1)C(c1ccc(C(F)(F)F)cc1)n1c(=O)c(-c2cc3ccccc3[nH]2)nc2ccccc21 (configuration not stated) | 7.1µM | - | ? | ?
CCOC(=O)Cc1csc(NC(=O)CC)n1 | - | - | - | -
Cn1c(-c2c(N)n(C3CCCC3)c3nc4ccccc4nc23)nc2ccccc21 | - | 13µM | - | ?
CCN1C(=O)[C@H]2[C@@H](c3ccc(-c4ccc(Cl)c(Cl)c4)c(OC)c3)N[C@@](C)(C(=O)OC)[C@H]2C1=O | - | - | - | -
Cn1c(=O)oc2cc(S(=O)(=O)N3CCCC(C(=O)NCCc4ccc(Cl)cc4)C3)ccc21 (configuration not stated) | . | - | - | -
C=C1CCC2C(C)(C)[C@H](O)CC[C@@]2(C)[C@@H]1COc1cc(=O)oc2ccccc12 (some centres not stated) | - | - | - | 35µM
Cc1ccc(C)c(NC(=O)c2cc(=O)c3cc(C)cc(C)c3o2)c1 | . | - | - | -
N#C/C(=C\Nc1ccccc1O)c1nc2ccccc2o1 | - | 7.08µM | - | -
COc1cccc(-c2cnc3c(NC=O)cc(-c4ccc(OC)cc4OC)cn23)c1 | - | 22µM | - | ?
O=C(Oc1ccc(Cl)c2cccnc12)c1cccc([N+](=O)[O-])c1 | - | - | - | .
CC(=O)Nc1ccc(NCN2C(=O)C3C4CCC(C4)C3C2=O)cc1 (configuration not stated) | - | 25.1µM | - | -
N/C(=N\OC(=O)c1ccc(Cl)c(Cl)c1)c1cccc(CSc2ccccn2)c1 | - | 11µM | - | -
CCN1C(=O)/C(=C\c2ccncc2)SC1=Nc1ccc(C)c(C)c1 | - | 14µM | - | .
COCCCN(Cc1ccco1)C(=O)c1cc2c(s1)-c1ccccc1OC2 | - | 22.4µM | - | ?
CN(C)S(=O)(=O)Oc1ccsc1C(=O)Nc1ccc(Br)cc1 | - | 13µM | ? | -
CC(=O)c1cc(-c2ccc3nonc3c2)c(=O)n2c1CCC2 | . | . | . | -
O=C(Oc1oc(-c2ccco2)nc1C=Nc1ccccc1)c1ccoc1 | ? | - | - | -
Cc1cc(OC(C)C(=O)N2CCC(c3nc4ccccc4o3)CC2)ccc1Cl (configuration not stated) | . | 25µM | - | ?
CCOc1nc(NC2CCCC2)nc(N2CCC(C)CC2)n1 | - | 17.8µM | ? | -
SMILES | aSyn yeast inh | TDP43 rescue | Abeta rescue | FUS suppressor
CC(C)=CC(=O)Nc1ccc(OCc2ccccc2)cc1 | - | 12.6µM | - | -
OC[C@@H]1CN(Cc2ccc(Cl)cc2)C[C@H](n2cnc3c(N4CCN(c5ccccc5)CC4)ncnc32)O1 | ? | 32µM | - | ?
C=CCSc1nnc(-c2cc3c(-c4ccccc4)nn(C)c3s2)n1C | - | 20µM | - | -
O=C(OC12CCCN(C1)/C(=C/c1ccc(Cl)cc1)C2)c1ccccc1 (configuration not stated) | . | . | . | -
CC(=O)N1CCn2c3ccc(C)cc3c3cccc1c32 | - | 14µM | - | -
COc1ccccc1CC1(C)C(=O)Nc2c(Cl)cccc21 (configuration not stated) | ? | ? | - | -
CN(C(=O)CSc1nc(-c2ccccc2)cn1N)C(c1ccccc1)c1ccccc1 | - | - | - | 31.6µM
Nc1c2ccccc2nc2ccccc12 | - | - | - | -
COc1cccc(/C=N/c2oc(-c3ccccc3)cc2C#N)c1O | - | 12.6µM | - | -
COc1ccc(-c2nc3ccccc3c(=O)n2O)cc1 | 32µM | - | - | -
CC(C)n1nnnc1C1(C)CN(S(C)(=O)=O)CC(=O)N1Cc1cccc(C(F)(F)F)c1 (configuration not stated) | . | . | . | -
COc1ccc(Oc2cnn(-c3ccccc3)c(=O)c2Br)cc1 | - | 12.6µM | - | -
Cc1cc(C(=O)N2CCC(Cc3ccccc3)CC2)ccc1[N+](=O)[O-] | - | ? | - | 11.2µM
CCCCCCCCN1C(=O)[C@@H](CC(=O)NCc2ccccc2)C[C@@]2(C(=O)OC)C1=C[C@H](COCc1ccccc1)O[C@@H]2C | . | . | . | -
O=C(Cc1ccc(Cl)cc1)NNC(=S)NC(=O)c1cccs1 | - | 28µM | ? | -
COC(=O)[C@]12C[C@H](CC(=O)NCC3CCCCC3)C(=O)N(Cc3ccc(Cl)cc3Cl)C1=C[C@H](COCc1ccccc1)O[C@@H]2C | . | . | . | -
Cc1ccc2c(c1)N(CC(=O)c1cccc(Cl)c1)C(=O)C(C)O2 (configuration not stated) | - | - | - | .
O=C(Nc1ccc(NC(=O)c2ccccc2Cl)c(Cl)c1)c1ccccn1 | . | . | . | -
Cc1nc(-c2ccc(S(=O)(=O)Nc3cc(Cl)ccc3C)cc2)co1 | ? | 22µM | - | -
O=C(CCc1nc2cccnc2n1Cc1cccs1)Nc1cccc(C(F)(F)F)c1 | . | 25.1µM | ? | -
CCCC(=O)OC12CCCN(C1)/C(=C/c1ccccc1)C2 (configuration not stated) | . | . | . | -
O=C(Nc1ccc(F)cc1)OCCN1C(=O)CCC12CCC(c1ccc(Cl)cc1)CC2 (configuration not stated) | . | . | . | -
CCCCN1C(C(=O)c2ccccc2)=C(OC(C)=O)c2ccccc2S1(=O)=O | . | - | - | -
Cc1ccccc1C(=O)Nc1sc2c(c1C(=O)N1CCC(C)CC1)CCC(C)C2 (configuration not stated) | . | - | - | -
COc1ccc(OC)c(CNc2ccc([N+](=O)[O-])cc2C)c1 | - | ? | - | -
SMILES | aSyn yeast inh | TDP43 rescue | Abeta rescue | FUS suppressor
Cc1ccc(N2CCN(C(=O)c3ccccc3Br)CC2)c(C)c1 | - | 16µM | -[9.22 µM] | -
CC(C)(C)c1ccc(O)c(N=Cc2cccc([N+](=O)[O-])c2)c1 | - | . | . | .
COc1ccc(C(=O)Nc2cccc(N(C)S(C)(=O)=O)c2)cc1OC | - | - | - | -
COc1cc2c(cc1[N+](=O)[O-])-c1ccc([N+](=O)[O-])cc1C2=NO | - | 10µM | - | -
COc1ccc(C)c2sc(N3CCN(C(=O)c4ccco4)CC3)nc12 | . | 22µM | - | -
CC(=O)c1c(N2CCOCC2)nc2ccc(Br)cc2c1-c1ccccc1 | - | 14µM | - | -
CC(=O)N1N=C(c2cccc([N+](=O)[O-])c2)OC1c1ccccc1Cl (configuration not stated) | - | 22µM | - | -
O=S1(=O)c2ccc(Br)cc2OC[C@H](Cc2ccccc2)N1Cc1cn(Cc2ccc(C(F)(F)F)cc2)nn1 | . | . | . | -
CC(C)(C)n1nnnc1C(c1ccccc1)N1CCN(c2ccc(C(F)(F)F)cn2)CC1 (configuration not stated) | - | 35.5µM | - | -
